Source: the supplement of paper PMC6555819

Tested on: PPARg DBDmut IVT, anti-PPARg (DBD mutation: PPARg1 K132A/R137A, NR concentration 270 nM)
Assay: PBM binding z-score (relative to random genomic background probes); higher = stronger binding; sequences stand for … in GC…GCGATTGACAGCGTAGAATGAAGG
Outline: (§1)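 Regression normalization was applied to scanned fluorescence from custom Agilent 4×180K protein-binding microarrays. Before scanning, arrays were incubated 1 h with ligand-free nuclear receptor dimers, and binding was detected with antibodies against each partner (one per run). Binding z-scores use the random background probes as reference.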

Q: TCAATGAGGTTAAAGATCAGGGAACGTGGCGTCG was tested. Which PBM binding z-score did it give?
A: 0.398

Q: Which PBM binding z-score does the source give for TAGCTTAGGTCATTGGGCCAGTATAGTACGCATC here?
A: 0.108

Q: GGAACCAGGGCAAGTTGATAGCAGAGTTTGATGG was tested. Which PBM binding z-score did it give?
A: 1.22

Q: For TTACCAAGATGAAGGTCGTTGATCCCTCTGTAGA, which PBM binding z-score is on record?
A: 0.663

Q: For TCTTGTAGATCAAGCAGGTTAAGAACGCCTGAGT, which PBM binding z-score is on record?
A: -0.44

Q: TGAATGAGGTTAAAGATCAGGGCACGTGGCGTCG was tested. Which PBM binding z-score did it give?
A: 1.27

Q: With ATCTCTAGGTAAGACTCCGTTCAGTGAAGAACGC as the sequence, how does the PBM binding z-score read?
A: 0.804

Q: For CCAGACAGGTAAAAGGTAACTCAGTCTGGTACGC, which PBM binding z-score is on record?
A: -0.566

Q: For TCATATAGGTAAAAGGTGAAATTCGGTGTGGTAA, which PBM binding z-score is on record?
A: 1.94

Q: How did the PBM binding z-score turn out when GGAACGAGGACAAGTTGATAGCAGAGTTTGATGG was run?
A: -0.565

Q: With TCGAGTAGGTTTGTCGGGGCATTCAGCCAACATA as the sequence, how does the PBM binding z-score read?
A: -0.328

Q: With GATACAGGGTCAGCTAGAGGCCAGAGTGTGGAAA as the sequence, how does the PBM binding z-score read?
A: -0.662

Q: How did the PBM binding z-score turn out when TAGCCAAGGTCATGGGCCAGTATACCACGCGAAC was run?
A: 1.48

Q: For GCTAGTTGGTGAGTAAAAGGTCACACACCGGTCG, which PBM binding z-score is on record?
A: 0.663

Q: Which PBM binding z-score does the source give for CCTACTGGGCCATCAGATCATTGATATCAACGTT here?
A: 0.0377

Q: How did the PBM binding z-score turn out when TAGCCTAGGTCATCCGGGCCAGTATAGTGTCGGC was run?
A: -0.657

Q: With CGTCCAAGGTCAAAGGACAGTGAAGAGATGACGG as the sequence, how does the PBM binding z-score read?
A: 0.353

Q: Which PBM binding z-score does the source give for TCACGGAGGACACGAAAGGTCAGAGCTCGACATC here?
A: -0.261

Q: With AATGCAGGGTCACTAGGCCAGAGTAGGTACGAAT as the sequence, how does the PBM binding z-score read?
A: 0.273

Q: CGAACTAGGTCATTGGCAGGACAGTGAATAGTAA was tested. Which PBM binding z-score did it give?
A: 0.566

Q: For TCATATAGGTAATACAGGTGAAGGTCGGCATCTA, which PBM binding z-score is on record?
A: 1.45

Q: For AGAATGAGGTTAAGATCAGTGAAACAGAATACAT, which PBM binding z-score is on record?
A: 0.567

Q: Which PBM binding z-score does the source give for TGAATGAGGTTATAAGATCAGGCAACGTTGCAAA here?
A: 0.207

Q: CGAACGAGGGCATGAGTTGACAGCAAATGCCGAT was tested. Which PBM binding z-score did it give?
A: -0.439

Q: Which PBM binding z-score does the source give for CGAACTGGGTCATTGACAGGACAGTGAATAGTAA here?
A: 1.35

Q: How did the PBM binding z-score turn out when GCTGCTAGGCCAACTGATGGTCAGCTAAAGCTCG was run?
A: -1.3

Q: How did the PBM binding z-score turn out when TCTAGTTGGTCACGGAGGTCACACACGACGGGTA was run?
A: 1.18

Q: How did the PBM binding z-score turn out when CGTCCAAGGTCAATGCTAGGACAGTGAAAGCATT was run?
A: -0.465

Q: How did the PBM binding z-score turn out when CAAACTAGGTCAGAACAGGACAGTGAAGGATGAT was run?
A: 3.64

Q: With ATCTCTAGGAAACAAGTTCAGTGAAAGAGAGGAC as the sequence, how does the PBM binding z-score read?
A: 0.509

Q: With AGTCAAAGTTCATCTAGGTAACTTAAGATATGCT as the sequence, how does the PBM binding z-score read?
A: 1.38

Q: Which PBM binding z-score does the source give for TCTAGTTGGTCACGGAGGTCACCCACGACGGGTA here?
A: 1.25

Q: How did the PBM binding z-score turn out when CAAACTAGGTCACGAAAGGTCAATGTCGAATGAC was run?
A: 3.62

Q: With ATAGACAGGTGAGTGAAGGTAACTCAGCTGGACG as the sequence, how does the PBM binding z-score read?
A: 0.208

Q: CCCACTGGGCCAAGGTCATTGATCAGTCAAAGCA was tested. Which PBM binding z-score did it give?
A: -1.7

Q: ATATGTAGGTTGTCGGGTCATTCAGTTTGCGCAT was tested. Which PBM binding z-score did it give?
A: 1.67

Q: With ACTAGCAGGCCAAGTTTGGGTCACTTAAACAAAG as the sequence, how does the PBM binding z-score read?
A: -0.134

Q: With GGAACGAGGGCAAGTTGATAGCAGAGTTTGATGG as the sequence, how does the PBM binding z-score read?
A: -0.551

Q: Which PBM binding z-score does the source give for GCGACTGGAGCATCAGCAGGTTACCATAACTTAA here?
A: -0.56

Q: How did the PBM binding z-score turn out when AATACAGGGTCACAAGGCCAGAGTAGGTACGAAT was run?
A: 1.5

Tested on: PPARg homodimer (NR concentration 180 nM)
Assay: as above
Outline: as §1

Q: How did the PBM binding z-score turn out when TCAATGAGGTTAAAGATCAGGGAACGTGGCGTCG was run?
A: 0.433

Q: With TAGCTTAGGTCATTGGGCCAGTATAGTACGCATC as the sequence, how does the PBM binding z-score read?
A: 1.34

Q: Which PBM binding z-score does the source give for GGAACCAGGGCAAGTTGATAGCAGAGTTTGATGG here?
A: 1.02

Q: With TTACCAAGATGAAGGTCGTTGATCCCTCTGTAGA as the sequence, how does the PBM binding z-score read?
A: 0.704

Q: Which PBM binding z-score does the source give for TCTTGTAGATCAAGCAGGTTAAGAACGCCTGAGT here?
A: -0.0997

Q: With TGAATGAGGTTAAAGATCAGGGCACGTGGCGTCG as the sequence, how does the PBM binding z-score read?
A: 0.587

Q: For ATCTCTAGGTAAGACTCCGTTCAGTGAAGAACGC, which PBM binding z-score is on record?
A: 1.16

Q: For CCAGACAGGTAAAAGGTAACTCAGTCTGGTACGC, which PBM binding z-score is on record?
A: 0.614

Q: TCATATAGGTAAAAGGTGAAATTCGGTGTGGTAA was tested. Which PBM binding z-score did it give?
A: 2.68

Q: How did the PBM binding z-score turn out when GGAACGAGGACAAGTTGATAGCAGAGTTTGATGG was run?
A: -0.282

Q: Which PBM binding z-score does the source give for TCGAGTAGGTTTGTCGGGGCATTCAGCCAACATA here?
A: 0.186

Q: With GATACAGGGTCAGCTAGAGGCCAGAGTGTGGAAA as the sequence, how does the PBM binding z-score read?
A: 3.47

Q: For TAGCCAAGGTCATGGGCCAGTATACCACGCGAAC, which PBM binding z-score is on record?
A: 2.86

Q: How did the PBM binding z-score turn out when GCTAGTTGGTGAGTAAAAGGTCACACACCGGTCG was run?
A: 3.73

Q: For CCTACTGGGCCATCAGATCATTGATATCAACGTT, which PBM binding z-score is on record?
A: -0.139

Q: Which PBM binding z-score does the source give for TAGCCTAGGTCATCCGGGCCAGTATAGTGTCGGC here?
A: 1.35

Q: How did the PBM binding z-score turn out when CGTCCAAGGTCAAAGGACAGTGAAGAGATGACGG was run?
A: 2.89

Q: How did the PBM binding z-score turn out when TCACGGAGGACACGAAAGGTCAGAGCTCGACATC was run?
A: 2.1

Q: With AATGCAGGGTCACTAGGCCAGAGTAGGTACGAAT as the sequence, how does the PBM binding z-score read?
A: 2.1

Q: CGAACTAGGTCATTGGCAGGACAGTGAATAGTAA was tested. Which PBM binding z-score did it give?
A: 1.51

Q: For TCATATAGGTAATACAGGTGAAGGTCGGCATCTA, which PBM binding z-score is on record?
A: 1.83

Q: With AGAATGAGGTTAAGATCAGTGAAACAGAATACAT as the sequence, how does the PBM binding z-score read?
A: 0.498

Q: For TGAATGAGGTTATAAGATCAGGCAACGTTGCAAA, which PBM binding z-score is on record?
A: 0.125

Q: With CGAACGAGGGCATGAGTTGACAGCAAATGCCGAT as the sequence, how does the PBM binding z-score read?
A: 0.454

Q: Which PBM binding z-score does the source give for CGAACTGGGTCATTGACAGGACAGTGAATAGTAA here?
A: 0.71

Q: Which PBM binding z-score does the source give for GCTGCTAGGCCAACTGATGGTCAGCTAAAGCTCG here?
A: -0.811

Q: TCTAGTTGGTCACGGAGGTCACACACGACGGGTA was tested. Which PBM binding z-score did it give?
A: 3.41

Q: For CGTCCAAGGTCAATGCTAGGACAGTGAAAGCATT, which PBM binding z-score is on record?
A: 1.7

Q: Which PBM binding z-score does the source give for CAAACTAGGTCAGAACAGGACAGTGAAGGATGAT here?
A: 1.77

Q: How did the PBM binding z-score turn out when ATCTCTAGGAAACAAGTTCAGTGAAAGAGAGGAC was run?
A: 0.901

Q: AGTCAAAGTTCATCTAGGTAACTTAAGATATGCT was tested. Which PBM binding z-score did it give?
A: 4.01

Q: With TCTAGTTGGTCACGGAGGTCACCCACGACGGGTA as the sequence, how does the PBM binding z-score read?
A: 3.92

Q: How did the PBM binding z-score turn out when CAAACTAGGTCACGAAAGGTCAATGTCGAATGAC was run?
A: 4.79

Q: For ATAGACAGGTGAGTGAAGGTAACTCAGCTGGACG, which PBM binding z-score is on record?
A: 0.132

Q: With CCCACTGGGCCAAGGTCATTGATCAGTCAAAGCA as the sequence, how does the PBM binding z-score read?
A: 1.75

Q: Which PBM binding z-score does the source give for ATATGTAGGTTGTCGGGTCATTCAGTTTGCGCAT here?
A: 2.56

Q: For ACTAGCAGGCCAAGTTTGGGTCACTTAAACAAAG, which PBM binding z-score is on record?
A: 0.336

Q: For GGAACGAGGGCAAGTTGATAGCAGAGTTTGATGG, which PBM binding z-score is on record?
A: 0.361

Q: GCGACTGGAGCATCAGCAGGTTACCATAACTTAA was tested. Which PBM binding z-score did it give?
A: -0.607

Q: AATACAGGGTCACAAGGCCAGAGTAGGTACGAAT was tested. Which PBM binding z-score did it give?
A: 1.69
